Targets with a hit are over-represented here; the source holds about 7,900 in all. About 0.6% of all pairs of compound and target were hits.
What was measured:
Test in all cases: log2 fold change, soluble protein after heating vs DMSO (PISA); higher = thermal stabilisation; K562 cells, 10 uM, 30 min; active = over 0.2 and 3.5 SD of the protein, either way, in both replicates (recomputed)
[1] = compound: C1=CC=C(C=C1)[C@H](COC2=CC3=C(C=C2)NC(=O)N3)NC(=O)C4=CC=CN(C4=O)CC5=CC(=C(C=C5)F)F
How it was run: (§1)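 Thermal stability values are relative to control samples and come from duplicates. They are expressed as log2 fold changes. For measurement, K562 cells (2×10^6 cells/mL) received 10 μM compound for 30 min, and aliquots were heated for 3 min over 48°C-58°C, pooled, and extracted at 4°C in PBS with 0.5% NP-40. Soluble protein, the supernatant after 21,000xg for 90 min, was quantified by TMTpro 16plex LC-MS/MS with equalised channel sums.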

[2] = compound: CC1=C(SC2=C1C(=N[C@H](C3=NN=C(N32)C)CC(=O)N)C4=CC=C(C=C4)Cl)C
How it was run: as §1

[3] = compound: CC1=C2C(=CC=C1)N=C(N(C2=O)C3=CC=CC=C3C)CN4C=NC5=C(N=CN=C54)N
How it was run: as §1

[4] = compound: Cc1sc2c(c1C)C(c1ccc(Cl)cc1)=N[C@@H](CC(=O)OC(C)(C)C)c1nnc(C)n1-2
How it was run: as §1

[5] = compound: c1ccc([C@@H]2C[C@H]2NC2CCNCC2)cc1
How it was run: as §1

Measured: log2 fold change

ARGLU1 (UniProt Q9NWB6)
inactive: [1] 0.072 | [2] -0.117 | [3] -0.013 | [4] 0.01 | [5] 0.096

BYSL (UniProt Q13895)
Chain of UniProt Q13895 (Q13895 whole entry, looked up): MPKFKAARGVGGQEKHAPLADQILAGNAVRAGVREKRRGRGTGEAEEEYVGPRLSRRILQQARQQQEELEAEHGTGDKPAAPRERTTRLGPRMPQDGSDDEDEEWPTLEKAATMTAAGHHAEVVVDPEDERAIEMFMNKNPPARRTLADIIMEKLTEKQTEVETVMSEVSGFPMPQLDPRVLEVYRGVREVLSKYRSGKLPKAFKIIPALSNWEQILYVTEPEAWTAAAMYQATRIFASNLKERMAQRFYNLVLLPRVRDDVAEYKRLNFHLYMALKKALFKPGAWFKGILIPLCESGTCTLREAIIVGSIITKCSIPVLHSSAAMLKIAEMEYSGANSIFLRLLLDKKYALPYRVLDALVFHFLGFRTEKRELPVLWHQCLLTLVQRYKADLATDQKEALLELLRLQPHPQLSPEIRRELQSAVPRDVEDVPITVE
inactive: [1] 0.001 | [2] -0.085 | [3] -0.09 | [4] 0.02 | [5] -0.042

ARFGAP1 (UniProt Q8N6T3)
inactive: [1] 0.033 | [2] 0.077 | [3] 0.074 | [4] -0.064 | [5] -0.034

ALDH18A1 (UniProt P54886)
Chain of UniProt P54886 (P54886 whole entry, looked up): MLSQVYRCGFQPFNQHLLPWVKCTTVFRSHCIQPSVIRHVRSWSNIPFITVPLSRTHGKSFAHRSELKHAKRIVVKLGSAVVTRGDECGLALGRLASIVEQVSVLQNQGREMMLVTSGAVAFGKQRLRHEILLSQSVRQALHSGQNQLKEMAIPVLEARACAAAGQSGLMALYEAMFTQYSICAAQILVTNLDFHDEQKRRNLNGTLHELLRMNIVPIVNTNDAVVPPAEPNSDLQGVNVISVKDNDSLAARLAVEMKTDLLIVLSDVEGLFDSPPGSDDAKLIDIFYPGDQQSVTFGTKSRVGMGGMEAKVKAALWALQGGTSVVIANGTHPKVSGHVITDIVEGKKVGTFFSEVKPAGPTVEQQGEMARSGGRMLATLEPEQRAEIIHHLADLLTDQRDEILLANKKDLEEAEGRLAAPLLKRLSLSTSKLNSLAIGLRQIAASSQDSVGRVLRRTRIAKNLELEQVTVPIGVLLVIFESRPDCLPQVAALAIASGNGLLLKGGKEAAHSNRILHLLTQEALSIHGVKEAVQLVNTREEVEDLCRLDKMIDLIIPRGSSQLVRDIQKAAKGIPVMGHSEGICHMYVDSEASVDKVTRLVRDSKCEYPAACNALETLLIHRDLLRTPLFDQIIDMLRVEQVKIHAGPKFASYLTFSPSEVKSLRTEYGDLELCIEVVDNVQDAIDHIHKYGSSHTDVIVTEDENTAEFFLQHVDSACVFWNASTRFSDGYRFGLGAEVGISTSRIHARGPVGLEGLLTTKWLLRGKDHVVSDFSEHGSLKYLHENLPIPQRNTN
inactive: [1] -0.107 | [2] -0.038 | [3] 0.028 | [4] 0.018 | [5] 0.02

ATP6V0A2 (UniProt Q9Y487)
inactive: [1] 0.018 | [2] -0.044 | [3] -0.007 | [4] -0.059 | [5] -0.014

BRAF (UniProt P15056)
Chain of UniProt P15056 (P15056 whole entry, looked up): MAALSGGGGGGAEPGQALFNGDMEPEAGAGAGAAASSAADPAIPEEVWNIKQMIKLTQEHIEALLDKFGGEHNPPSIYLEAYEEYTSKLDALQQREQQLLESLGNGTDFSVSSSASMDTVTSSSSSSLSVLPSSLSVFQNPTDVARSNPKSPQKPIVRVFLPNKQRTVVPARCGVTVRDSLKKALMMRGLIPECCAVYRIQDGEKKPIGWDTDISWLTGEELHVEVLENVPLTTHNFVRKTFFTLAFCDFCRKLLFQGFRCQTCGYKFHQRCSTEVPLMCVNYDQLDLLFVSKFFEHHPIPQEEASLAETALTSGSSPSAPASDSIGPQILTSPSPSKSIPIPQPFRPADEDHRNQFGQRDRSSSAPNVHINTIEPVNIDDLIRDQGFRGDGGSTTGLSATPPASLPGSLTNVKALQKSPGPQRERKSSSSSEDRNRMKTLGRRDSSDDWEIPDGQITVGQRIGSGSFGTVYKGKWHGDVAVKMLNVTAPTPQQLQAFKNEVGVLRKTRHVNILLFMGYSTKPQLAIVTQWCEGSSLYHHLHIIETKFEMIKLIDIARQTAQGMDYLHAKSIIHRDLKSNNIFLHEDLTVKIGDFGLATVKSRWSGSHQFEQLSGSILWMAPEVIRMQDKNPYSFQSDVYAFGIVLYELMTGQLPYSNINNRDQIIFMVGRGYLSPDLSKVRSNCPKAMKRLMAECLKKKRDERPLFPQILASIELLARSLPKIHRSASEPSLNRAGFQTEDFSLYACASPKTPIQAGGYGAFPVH
inactive: [1] -0.04 | [2] 0.075 | [3] 0.041 | [4] -0.018 | [5] -0.027

APOB (UniProt P04114)
inactive: [1] 0.041 | [2] 0.028 | [3] 0.055 | [4] 0.034 | [5] -0.013

ATP5ME (UniProt P56385)
inactive: [1] 0.028 | [2] 0.117 | [3] 0.007 | [4] -0.072 | [5] 0.014

BRD4 (UniProt O60885)
inactive: [1] -0.116 | [3] 0.141 | [5] 0.029
active: [2] 2.22 | [4] 1.99

AURKA (UniProt O14965)
inactive: [1] 0 | [2] 0.148 | [3] 0.018 | [4] 0.009 | [5] -0.038

ADH5 (UniProt P11766)
inactive: [1] 0.026 | [2] 0.024 | [3] 0.025 | [4] -0.023 | [5] 0.017

ALDH6A1 (UniProt Q02252)
inactive: [1] 0.082 | [2] 0.124 | [3] 0.128 | [4] -0.07 | [5] 0.019

ATP1B3 (UniProt P54709)
inactive: [1] 0.012 | [2] 0.042 | [3] 0.001 | [4] 0.002 | [5] 0.006

ABITRAM (UniProt Q9NX38)
Chain of UniProt Q9NX38 (Q9NX38 whole entry, looked up): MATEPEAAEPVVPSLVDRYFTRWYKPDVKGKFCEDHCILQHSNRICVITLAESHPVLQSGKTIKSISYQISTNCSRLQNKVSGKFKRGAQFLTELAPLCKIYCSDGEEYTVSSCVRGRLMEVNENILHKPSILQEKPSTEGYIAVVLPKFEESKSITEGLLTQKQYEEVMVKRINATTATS
inactive: [1] -0.037 | [2] 0.145 | [3] 0.032 | [4] -0.044 | [5] -0.016

AFDN isoform 5 (UniProt P55196)
inactive: [1] -0.04 | [2] 0.055 | [3] 0.069 | [4] -0.018 | [5] -0.023

ACTR1B (UniProt P42025)
inactive: [1] -0.049 | [2] 0.105 | [3] 0.034 | [4] 0.028 | [5] -0.029

ATP1A1 (UniProt P05023)
inactive: [1] 0.009 | [2] 0.051 | [3] -0.045 | [4] 0 | [5] -0.01

AARSD1 isoform 3 (UniProt Q9BTE6)
inactive: [1] -0.053 | [2] -0.068 | [3] 0.039 | [4] 0.047 | [5] 0.023

ADD2 (UniProt P35612)
inactive: [1] 0.005 | [2] 0.044 | [3] 0.014 | [4] -0.024 | [5] 0.016

ADRM1 (UniProt Q16186)
inactive: [1] 0.007 | [2] -0.062 | [3] -0.001 | [4] -0.019 | [5] -0.01

ASNS (UniProt P08243)
inactive: [1] 0.025 | [2] 0.044 | [3] 0.027 | [4] -0.008 | [5] -0.019

AGRN (UniProt O00468)
inactive: [1] 0.06 | [2] 0.154 | [3] 0.043 | [4] -0.038 | [5] 0.028

BUB1B isoform 3 (UniProt O60566)
inactive: [1] -0.077 | [2] -0.004 | [3] 0.1 | [4] 0.01 | [5] -0.002

BRIX1 (UniProt Q8TDN6)
inactive: [1] 0.093 | [2] -0.349 | [3] -0.242 | [4] 0.244 | [5] -0.007

AAR2 (UniProt Q9Y312)
inactive: [1] 0.024 | [2] 0.08 | [3] -0.053 | [4] 0.069 | [5] -0.012

ATP6V1C1 (UniProt P21283)
inactive: [1] -0.011 | [2] 0.004 | [3] 0.05 | [4] -0.002 | [5] -0.039

AUP1 (UniProt Q9Y679)
inactive: [1] -0.044 | [2] 0.053 | [3] 0.028 | [4] -0.074 | [5] -0.051

AP2M1 (UniProt C9JTK4)
inactive: [1] -0.113 | [2] 0.083 | [3] 0.131 | [4] 0.136 | [5] -0.076

ARHGAP25 isoform 4 (UniProt P42331)
inactive: [1] -0.181 | [2] -0.171 | [3] -0.173 | [4] -0.018 | [5] 0.109

BZW1 isoform 3 (UniProt Q7L1Q6)
inactive: [1] -0.227 | [2] 0.002 | [3] 0.044 | [4] -0.044 | [5] -0.017

ATOX1 (UniProt O00244)
inactive: [1] 0.033 | [2] 0.124 | [3] 0.101 | [4] -0.153 | [5] 0.008

AKR1C2 (UniProt P52895)
inactive: [1] 0 | [2] -0.04 | [3] 0.086 | [4] 0.057 | [5] -0.011

BRAP (UniProt Q7Z569)
inactive: [1] -0.058 | [2] 0.025 | [3] 0.05 | [4] 0.081 | [5] 0

ATP13A2 (UniProt Q9NQ11)
inactive: [1] 0.031 | [2] -0.075 | [3] 0.007 | [4] -0.062 | [5] 0.092

ABCB6 (UniProt Q9NP58)
inactive: [1] 0.001 | [2] 0.003 | [3] 0.05 | [4] -0.049 | [5] 0.012

AIFM2 (UniProt Q9BRQ8)
inactive: [1] 0.036 | [2] 0.047 | [3] 0.026 | [4] 0.045 | [5] 0

BPHL (UniProt Q86WA6)
inactive: [1] -0.015 | [2] 0.052 | [3] 0.075 | [4] 0.136 | [5] -0.065

ALDH2 (UniProt P05091)
inactive: [1] 0.009 | [2] 0.065 | [3] 0.032 | [4] -0.043 | [5] -0.001

BRD8 (UniProt Q9H0E9)
inactive: [1] 0.027 | [2] -0.009 | [3] 0.023 | [4] 0.009 | [5] 0.021

AP2A1 (UniProt O95782)
Chain of UniProt O95782 (O95782 whole entry, looked up): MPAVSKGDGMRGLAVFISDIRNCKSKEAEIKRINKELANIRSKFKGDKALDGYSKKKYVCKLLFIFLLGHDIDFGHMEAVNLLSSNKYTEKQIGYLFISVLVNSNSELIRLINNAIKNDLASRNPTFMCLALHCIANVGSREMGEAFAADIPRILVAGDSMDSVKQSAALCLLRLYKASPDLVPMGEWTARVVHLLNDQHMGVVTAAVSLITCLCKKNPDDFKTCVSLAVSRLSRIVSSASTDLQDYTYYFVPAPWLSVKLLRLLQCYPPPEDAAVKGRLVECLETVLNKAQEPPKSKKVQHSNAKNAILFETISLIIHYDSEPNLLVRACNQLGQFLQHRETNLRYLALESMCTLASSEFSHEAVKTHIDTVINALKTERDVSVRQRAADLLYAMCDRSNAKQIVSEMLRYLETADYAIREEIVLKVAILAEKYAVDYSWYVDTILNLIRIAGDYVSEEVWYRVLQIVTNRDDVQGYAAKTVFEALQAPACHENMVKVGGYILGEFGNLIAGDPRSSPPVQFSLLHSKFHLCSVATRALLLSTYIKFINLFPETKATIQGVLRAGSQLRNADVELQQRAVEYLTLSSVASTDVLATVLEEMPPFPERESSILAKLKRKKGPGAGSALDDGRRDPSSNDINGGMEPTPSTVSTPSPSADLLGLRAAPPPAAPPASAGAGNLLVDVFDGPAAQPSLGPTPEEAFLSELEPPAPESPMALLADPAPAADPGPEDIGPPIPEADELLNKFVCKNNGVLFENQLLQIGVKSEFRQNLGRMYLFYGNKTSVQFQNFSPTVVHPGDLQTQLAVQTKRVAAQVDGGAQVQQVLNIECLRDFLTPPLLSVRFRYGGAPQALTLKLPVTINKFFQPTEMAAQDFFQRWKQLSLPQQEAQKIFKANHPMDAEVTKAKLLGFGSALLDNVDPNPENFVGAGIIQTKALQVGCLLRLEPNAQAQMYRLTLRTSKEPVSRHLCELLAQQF
inactive: [1] -0.001 | [2] -0.021 | [3] -0.028 | [4] 0.047 | [5] -0.005

ACSL5 isoform 3 (UniProt Q9ULC5)
inactive: [1] -0.024 | [2] 0.043 | [3] 0.101 | [4] 0.057 | [5] -0.178

ACADVL isoform 3 (UniProt P49748)
inactive: [1] 0.019 | [2] 0.05 | [3] 0.009 | [4] -0.011 | [5] -0.018

ANGEL1 (UniProt Q9UNK9)
Chain of UniProt Q9UNK9 (Q9UNK9 whole entry, looked up): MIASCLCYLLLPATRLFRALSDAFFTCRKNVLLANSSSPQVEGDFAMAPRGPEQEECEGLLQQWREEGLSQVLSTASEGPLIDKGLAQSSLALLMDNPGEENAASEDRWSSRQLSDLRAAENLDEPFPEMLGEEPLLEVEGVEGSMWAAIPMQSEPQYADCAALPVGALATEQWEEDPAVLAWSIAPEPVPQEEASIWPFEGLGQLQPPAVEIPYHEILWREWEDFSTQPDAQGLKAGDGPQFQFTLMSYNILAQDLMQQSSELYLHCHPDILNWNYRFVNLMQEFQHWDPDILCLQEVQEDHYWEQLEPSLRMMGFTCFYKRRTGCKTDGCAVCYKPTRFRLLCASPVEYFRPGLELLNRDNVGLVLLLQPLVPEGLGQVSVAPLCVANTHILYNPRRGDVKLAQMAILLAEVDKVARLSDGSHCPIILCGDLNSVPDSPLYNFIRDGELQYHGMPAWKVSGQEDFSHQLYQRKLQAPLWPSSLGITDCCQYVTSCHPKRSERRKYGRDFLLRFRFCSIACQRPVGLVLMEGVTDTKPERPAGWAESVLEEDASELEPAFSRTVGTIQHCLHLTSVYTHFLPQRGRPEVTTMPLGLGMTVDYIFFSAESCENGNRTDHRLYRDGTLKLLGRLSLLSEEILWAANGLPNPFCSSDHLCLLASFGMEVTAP
inactive: [1] -0.256 | [3] -0.172 | [4] -0.042

BAD (UniProt Q92934)
inactive: [1] -0.001 | [2] -0.042 | [3] -0.086 | [5] 0.032

ARMC8 isoform 6 (UniProt Q8IUR7)
inactive: [1] 0.053 | [3] 0.088

AARSD1 (UniProt Q9BTE6)
inactive: [1] -0.081 | [2] -0.267 | [5] -0.068

BDH2 (UniProt Q9BUT1)
inactive: [1] -0.033 | [2] 0.087 | [3] -0.213 | [5] 0.12

ADD1 isoform 4 (UniProt P35611)
inactive: [1] -0.03 | [2] 0.04 | [5] 0.217

APOBEC3G (UniProt Q9HC16)
inactive: [1] 0.089 | [3] 0.436 | [4] 0.147

AIF1 (UniProt P55008)
inactive: [1] -0.114 | [3] 0.04

BRMS1 (UniProt Q9HCU9)
inactive: [4] -0.011

BRAF, A0A2R8Y8E0
inactive: [4] 0.162

ADPRH (UniProt P54922)
inactive: [1] -0.035 | [3] 0.344 | [4] -0.121

APAF1 (UniProt O14727)
Chain of UniProt O14727 (O14727 whole entry, looked up): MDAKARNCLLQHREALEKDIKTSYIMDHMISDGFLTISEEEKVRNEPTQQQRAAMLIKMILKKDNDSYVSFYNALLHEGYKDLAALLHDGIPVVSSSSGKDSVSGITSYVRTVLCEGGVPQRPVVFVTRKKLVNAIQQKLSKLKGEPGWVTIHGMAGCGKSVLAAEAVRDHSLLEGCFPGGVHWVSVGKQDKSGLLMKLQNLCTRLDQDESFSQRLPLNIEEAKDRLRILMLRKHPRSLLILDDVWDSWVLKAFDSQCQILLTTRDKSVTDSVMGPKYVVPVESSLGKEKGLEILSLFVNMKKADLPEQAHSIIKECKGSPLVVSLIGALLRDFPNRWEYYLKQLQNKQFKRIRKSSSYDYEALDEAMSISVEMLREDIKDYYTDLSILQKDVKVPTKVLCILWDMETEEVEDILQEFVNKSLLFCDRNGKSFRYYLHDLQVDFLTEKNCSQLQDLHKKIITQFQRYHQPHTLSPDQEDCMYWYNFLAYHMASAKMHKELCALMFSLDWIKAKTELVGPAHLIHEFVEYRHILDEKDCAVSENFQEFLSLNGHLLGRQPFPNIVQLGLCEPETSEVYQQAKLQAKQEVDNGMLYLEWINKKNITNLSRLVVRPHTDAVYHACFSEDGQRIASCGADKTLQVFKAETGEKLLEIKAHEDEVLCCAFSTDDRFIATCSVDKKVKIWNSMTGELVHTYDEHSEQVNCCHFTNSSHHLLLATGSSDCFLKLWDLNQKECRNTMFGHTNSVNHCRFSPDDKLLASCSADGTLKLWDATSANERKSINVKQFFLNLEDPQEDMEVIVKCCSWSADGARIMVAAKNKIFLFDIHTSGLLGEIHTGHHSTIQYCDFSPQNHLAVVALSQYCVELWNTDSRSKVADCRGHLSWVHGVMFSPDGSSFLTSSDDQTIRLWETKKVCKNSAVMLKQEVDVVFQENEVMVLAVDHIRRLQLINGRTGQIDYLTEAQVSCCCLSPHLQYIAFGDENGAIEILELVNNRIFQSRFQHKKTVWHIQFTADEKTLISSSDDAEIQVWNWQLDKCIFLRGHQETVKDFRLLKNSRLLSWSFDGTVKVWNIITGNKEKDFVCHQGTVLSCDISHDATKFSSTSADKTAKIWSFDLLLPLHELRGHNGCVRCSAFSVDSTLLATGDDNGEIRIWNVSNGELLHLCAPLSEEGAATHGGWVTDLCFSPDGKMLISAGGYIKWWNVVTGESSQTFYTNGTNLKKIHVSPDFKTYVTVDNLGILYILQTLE
inactive: [2] 0.031 | [3] 0.112 | [5] 0.055
